# Data published in paper PMC11062922 (Nature Chemical Biology, 2023).
# Like-named read-outs stand apart in the source and are kept apart here.
# Assays:
# Set-up in all cases: species or system human, MV4-11 + K-562 + COLO205 + SK-N-BE2 + OVCAR-8
# GAK = conditions: read-out: apparent Kd, compound concentrations: 100 nM and 1000 nM (sheet 'Samples'), n = 1
# NQO1 = conditions: read-out: apparent Kd; compound concentrations: 100 nM and 1000 nM (sheet 'Samples'), CATDS: 0.42980166948746801; n = 1
# FN3K = conditions: read-out: apparent Kd; compound concentrations: 100 nM and 1000 nM (sheet 'Samples'), CATDS: 0.30544658046652101; n = 1
# ROCK1 = conditions: read-out: apparent Kd; compound concentrations: 100 nM and 1000 nM (sheet 'Samples'), CATDS: 0.35168740775253199; n = 1
# ROCK2 = conditions: read-out: apparent Kd; compound concentrations: 100 nM and 1000 nM (sheet 'Samples'), CATDS: 0.34690050634706199; n = 1
# FRK = conditions: read-out: apparent Kd, compound concentrations: 100 nM and 1000 nM (sheet 'Samples'), n = 1
# HCK = conditions: read-out: apparent Kd, compound concentrations: 100 nM and 1000 nM (sheet 'Samples'), n = 1
# LCK = conditions: read-out: apparent Kd, compound concentrations: 100 nM and 1000 nM (sheet 'Samples'), n = 1
# MAP2K5 = conditions: read-out: apparent Kd, compound concentrations: 100 nM and 1000 nM (sheet 'Samples'), n = 1
# LYN = conditions: read-out: apparent Kd; compound concentrations: 100 nM and 1000 nM (sheet 'Samples'), CATDS: 0.140123988269205; n = 1
# TNK2 = conditions: read-out: apparent Kd; compound concentrations: 100 nM and 1000 nM (sheet 'Samples'), CATDS: 0.21718962243178; n = 1
# STK10 = conditions: read-out: apparent Kd; compound concentrations: 100 nM and 1000 nM (sheet 'Samples'), CATDS: 0.42195435963049299; n = 1
# GSK3A = conditions: read-out: apparent Kd, compound concentrations: 100 nM and 1000 nM (sheet 'Samples'), n = 1
# GSK3B = conditions: read-out: apparent Kd, compound concentrations: 100 nM and 1000 nM (sheet 'Samples'), n = 1
# HSPE1 = conditions: read-out: apparent Kd; compound concentrations:100 nM and 1000 nM (sheet 'Samples'); n = 1
# NQO2 = conditions: read-out: apparent Kd; compound concentrations:100 nM and 1000 nM (sheet 'Samples'); n = 1
# TGFBR1 = conditions: read-out: apparent Kd; compound concentrations: 100 nM and 1000 nM (sheet 'Samples'), CATDS: 0.31893275464491699; n = 1
# ICK = conditions: read-out: apparent Kd; compound concentrations: 100 nM and 1000 nM (sheet 'Samples'), CATDS: 0.23938622627213799; n = 1
# STRADA = conditions: read-out: apparent Kd; compound concentrations: 100 nM and 1000 nM (sheet 'Samples'), CATDS: 0.19302175262426299; n = 1
smiles,measurement,setting,value
C#Cc1cccc(Nc2ncnc3ccc(OCCCCNCCS(C)(=O)=O)cc23)c1 [GW680191X],potency estimated from few doses,GAK; CATDS: 0.59760522623710299,804 nM
same,potency estimated from few doses,NQO1,1580 nM
NS(=O)(=O)c1cccc(N/C=C2\C(=O)Nc3ccc(S(=O)(=O)Cc4c(Cl)cccc4Cl)cc32)c1 [GSK398099A],potency estimated from few doses,FN3K,2240 nM
same,potency estimated from few doses,ROCK1,1680 nM
same,potency estimated from few doses,ROCK2,1720 nM
COc1cc2nccc(Nc3ccc(NC(=O)c4ccc(C)cc4)c(O)c3)c2cc1OC.Cl [GW440132A],potency estimated from few doses,FRK; CATDS: 0.28944129909261102,691 nM
same,potency estimated from few doses,HCK; CATDS: 0.241643180155243,986 nM
same,potency estimated from few doses,LCK; CATDS: 0.30139088079166299,643 nM
same,potency estimated from few doses,MAP2K5; CATDS: 0.19651058590933199,1640 nM
Cc1ccc(C(=O)Nc2ccc(Nc3ccnc4cc(-c5ccccn5)ccc34)cc2O)cc1.Cl [GW440146A],potency estimated from few doses,FRK; CATDS: 0.227181560235134,250 nM
same,potency estimated from few doses,HCK; CATDS: 0.17687822419951399,398 nM
same,potency estimated from few doses,LCK; CATDS: 0.18982268752043399,346 nM
same,potency estimated from few doses,LYN,686 nM
same,potency estimated from few doses,MAP2K5; CATDS: 0.111910092443395,1450 nM
same,potency estimated from few doses,TNK2,270 nM
C#Cc1cccc(Nc2ncnc3cc(OCCOC)c(OCCOC)cc23)c1.Cl [GW459135A],potency estimated from few doses,GAK; CATDS: 0.61346853975848203,949 nM
same,potency estimated from few doses,STK10,2060 nM
Cn1cc(C2=C(c3cn(C)c4cc(C(=O)O)ccc34)C(=O)NC2=O)c2ccccc21 [RO0319318-000],potency estimated from few doses,GSK3A; CATDS: 0.46645523537497902,612 nM
same,potency estimated from few doses,GSK3B; CATDS: 0.53874330478413901,458 nM
Fc1ccc(-c2c(-c3ccccn3)nc3n2CCS3)cc1 [SKF-104365],potency estimated from few doses,HSPE1,149 nM
same,potency estimated from few doses,NQO2,1340 nM
same,potency estimated from few doses,TGFBR1,537 nM
CCCn1cc(C2=C(c3cn(C)c4ccccc34)C(=O)NC2=O)c2ccccc21 [RO0318549-000],potency estimated from few doses,GSK3A; CATDS: 0.30461249661504503,823 nM
same,potency estimated from few doses,GSK3B; CATDS: 0.29770520720673899,857 nM
same,potency estimated from few doses,ICK,1320 nM
same,potency estimated from few doses,STRADA,2260 nM
